According to PubChem BioAssay (NCATS):
Results filed as inconclusive are left out. The source made the active and inactive calls. Calls come from the whole dose curve; as a rule, active = well fitted curve in the direction sought with a large enough effect; inconclusive = small, poorly fitted or top-dose-only effect, or another doubt; inactive = no such curve, though single readings can be large; an effect the other way counts as inactive or inconclusive.

Experiments:
[1] = MultiTox-Fluor Cytotoxicity Assay - LYMP1-001 - Dead Cells (AID 946)
How it was run: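 Cytotoxicity as increased dead-cell protease fluorescence (bis-AAF-R110, 485/520 nm), read 60 min after MultiTox-Fluor reagent. Human lymphoblastoid line exposed 16 h; Hill-fitted AC50, with DMSO as 0% and 15 uM tetraoctylammonium bromide as 100%.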

[2] = MultiTox-Fluor Cytotoxicity Assay - LYMP1-001 - Live Cells (AID 947)
[3] = Cell Viability - LYMP1-002 - Assay at 16 hr (AID 948)
How it was run: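 LYMP1-002 human lymphoblastoid cells, 2500/well; 5 hr 37 C; cpd 16 hr 37 C; CellTiter-Glo 30 min RT; luminescence (ATP). Concentration-response, Hill-fit AC50. Pos ctrl tetraoctylammonium bromide.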

[4] = MultiTox-Fluor Cytotoxicity Assay - LYMP1-002 - Live Cells (AID 955);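 note: cells exposed to compound for 16 hours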
How it was run: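 LYMP1-002 lymphoblastoid cells; 2500 cells/well; 16 hr compound exposure, 37 C; MultiTox-Fluor reagent 60 min RT; live-cell fluorescence Ex/Em=405/510; qHTS concentration-response, Hill-equation AC50; tetraoctylammonium bromide positive control.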

[5] = MultiTox-Fluor Cytotoxicity Assay - LYMP1-002 - Dead Cells (AID 960); note: nearly all actives have a fitted effect of over 60% in size
How it was run: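 Readout: fluorescence at 485/520 from cell-impermeant bis-AAF-R110 cleaved by proteases leaking from damaged cells. LYMP1-002 lymphoblastoid line, 16 hr compound treatment at 37 C, concentration-response in qHTS format; Hill-equation AC50 values.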

[6] = MultiTox-Fluor Cytotoxicity Assay - LYMP1-003 - Dead Cells (AID 961); note: nearly all actives have a fitted effect of over 70% in size
How it was run: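 Dead-cell protease release, detected as bis-AAF-R110 fluorescence at 485/520 nm, was measured in LYMP1-003 cells after 16 h compound treatment at 37 C. AC50 values came from Hill-modeled qHTS curves normalized to DMSO (0%) and 15 uM tetraoctylammonium bromide (100%).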

[7] = MultiTox-Fluor Cytotoxicity Assay - LYMP1-003 - Live Cells (AID 962);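 note: cells exposed to compound for 16 hours at 37 °C; cytotoxic hits lower the live-cell protease signal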
How it was run: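 Readout: live-cell fluorescence (Ex/Em=405/510) from GF-AFC cleavage after 60 min MultiTox-Fluor reagent at room temperature. Lymphoblastoid LYMP1-003 cells, 16 hr compound treatment, 37 C. Concentration-response fitted to standard Hill equation for AC50.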

[8] = Cell Viability - LYMP1-003 - Assay at 24 hr (AID 963)
How it was run: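 CellTiter-Glo luminescence (intracellular ATP) read after 24 hr, 37 C compound exposure of 2500 LYMP1-003 human lymphoblastoid cells/well in complete medium; qHTS concentration series; AC50 via standard Hill equation.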

[9] = Cell Viability - LYMP1-003 - Assay at 40 hr (AID 964); note: series mostly up to about 92 µM; nearly all actives have a fitted effect of over 60% in size
How it was run: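 LYMP1-003 lymphoblastoid cells, 2500/well; 5 hr preincubation, 40 hr compound exposure, 37 C; CellTiter-Glo 30 min RT; luminescence; Hill-fit AC50. Positive control tetraoctylammonium bromide.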

[10] = Cell Viability - LYMP2-003 (AID 965);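 note: cells exposed to compounds for 24 h before reading; nearly all actives have a fitted effect of over 50% in size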
How it was run: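 CellTiter-Glo luminescence (cellular ATP) after 24 h compound exposure at 37 C in complete medium; 2500 cells/well, 5 h settling beforehand. Concentration-response fitted to standard Hill equation for AC50. Tetraoctylammonium bromide served as positive control.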

[11] = Cell Viability - LYMP2-009 (AID 968); note: series mostly up to about 92 µM; nearly all actives have a fitted effect of over 55% in size
[12] = Cell Viability - LYMP2-011 (AID 969);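 note: cells exposed to compound for 24 hours; nearly all actives have a fitted effect of over 60% in size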
How it was run: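 Luminescent ATP read-out (CellTiter-Glo, 30 min RT) after 24 hr compound exposure at 37 C in human lymphoblastoid cells, 2500 cells/well. Decreasing ATP indicates cytotoxicity; AC50 from standard Hill fit.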

[13] = Cell Viability - LYMP2-015 (AID 971); note: nearly all actives have a fitted effect of over 55% in size
How it was run: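 qHTS cytotoxicity: 2500 cells/well, 5 hr 37 C, compound 24 hr 37 C, CellTiter-Glo 30 min RT, luminescence. Loss of ATP = toxicity; AC50 via standard Hill fit.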

[14] = Cell Viability - LYMP2-017 (AID 972);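 note: series mostly up to about 92 µM; cells exposed to compound for 24 hours at 37 °C; nearly all actives have a fitted effect of over 55% in size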
How it was run: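 Luminescent ATP read-out (CellTiter-Glo, 30 min RT) reports viable cell number. Cells: human lymphoblastoid line, 2500 per well, 5 hr preincubation, 24 hr compound exposure at 37 C. AC50 is derived from qHTS concentration-response data using the standard Hill model.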

[15] = Cell Viability - LYMP2-019 (AID 973); note: nearly all actives have a fitted effect of over 55% in size
How it was run: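 qHTS, 1536-well; 2500 cells/well; 5 hr pre-incubation, 24 hr compound exposure, 37 C; CellTiter-Glo added, 30 min RT; luminescence read; AC50 via standard Hill equation.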

[16] = Cell Viability - LYMP2-021 (AID 974)
How it was run: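 ATP luminescence (CellTiter-Glo, 30 min RT) after 24 h compound exposure at 37 C; 2500 human lymphoblastoid cells/well, 5 h settle beforehand. Cytotoxicity = concentration-dependent ATP drop, AC50 by Hill fit.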

[17] = Cell Viability - LYMP2-023 (AID 975)
How it was run: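 CellTiter-Glo luminescence after 30 min at room temperature; decrease in intracellular ATP reflects toxicity. Cells: human lymphoblastoid line, 2500/well, 24 hr compound exposure at 37 C. AC50 fitted to standard Hill equation from concentration-response.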

[18] = Cell Viability - LYMP2-013 (AID 970)
How it was run: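 CellTiter-Glo luminescence (cellular ATP) read after 30 min at RT. Cells: human lymphoblastoid line, 2500/well, 24 hr compound exposure at 37 C. Tetraoctylammonium bromide positive control; AC50 via standard Hill fit of qHTS titrations.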

[19] = Cell Viability - LYMP2-004 (AID 966); note: nearly all actives have a fitted effect of over 65% in size
How it was run: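 Luminescent ATP read-out (CellTiter-Glo, 30 min RT) after 24 hr compound exposure at 37 C; 2500 lymphoblastoid cells/well, complete medium. Decrease in ATP = cytotoxicity; AC50 from standard Hill model.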

[20] = Cell Viability - LYMP2-005 (AID 967); note: series mostly up to about 92 µM
How it was run: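 Steps: seed 2500 LYMP2-005 cells/well, incubate 5 h at 37 C, add compound, incubate 24 h at 37 C, add CellTiter-Glo, wait 30 min at RT, read luminescence. Concentration-response data fitted to Hill equation for AC50.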

Measured: Potency

C=C(C)C1CC=C(C)C(OC(C)=O)C1 (stereo unspecified)
not listed: [18] | [19] | [20]
inactive: all other assays above

O=C(O)c1ccc(Cl)c(Cl)c1
not listed: [11] | [19] | [20]
inactive: all other assays above

NC(N)=S
not listed: [10]
inactive: all other assays above

COC(=O)CS
not listed: [16] | [19]
inactive: all other assays above

C=C(C)C(=O)OCC(C)O (stereo unspecified)
not listed: [18] | [19]
inactive: all other assays above

CC(CCl)OC(C)CCl (stereo unspecified)
not listed: [9] | [12] | [19] | [20]
inactive: all other assays above

C1CCOC1
not listed: [10]
inactive: all other assays above

COc1cccc(N)c1
not listed: [10]
inactive: all other assays above

C=CCCC
not listed: [9] | [18]
inactive: all other assays above

Cc1ccccc1C=O
not listed: [10] | [11]
inactive: all other assays above

C=Cc1ccc(C=C)cc1
not listed: [10]
inactive: all other assays above

CC(=O)Nc1cccc(N)c1
not listed: [9]
inactive: all other assays above

Cc1ccccc1C(=O)O
not listed: [10] | [16] | [20]
inactive: all other assays above

O=C1CCCCC1
not listed: [9] | [10]
inactive: all other assays above

Cc1ccc2cccnc2c1
not listed: [10] | [12]
inactive: all other assays above

CC(=O)c1ccc([N+](=O)[O-])cc1
not listed: [10]
inactive: all other assays above

CC=O
not listed: [10]
inactive: all other assays above

CCCCCCO
not listed: [10]
inactive: all other assays above

Cc1ccc(Br)cc1
not listed: [9] | [11]
inactive: all other assays above

Cc1ccc(C)o1
not listed: [9] | [17]
inactive: all other assays above

O=Cc1ccc(CO)o1
not listed: [11] | [19]
inactive: all other assays above

Cc1ccccc1C(N)=O
not listed: [16] | [19] | [20]
inactive: all other assays above

C/C=C(/C)C#N
not listed: [9] | [10] | [17]
inactive: all other assays above

CC1(N)CCC(C(C)(C)N)CC1 (stereo unspecified)
not listed: [9] | [16]
inactive: all other assays above

CC(C)(O)CCC(C)(C)O
not listed: [10] | [20]
inactive: all other assays above

C/C=C1\CC2C=CC1C2 (stereo unspecified)
not listed: [10] | [18]
inactive: all other assays above

NC(=O)c1cccc([N+](=O)[O-])c1
not listed: [8]
inactive: all other assays above

C(=C/c1ccccc1)/c1ccccc1
not listed: [9] | [18] | [19]
inactive: all other assays above

Cc1cc(C(=O)O)ccc1[N+](=O)[O-]
not listed: [9] | [17]
inactive: all other assays above

NC(=O)c1ccccc1[N+](=O)[O-]
not listed: [9]
inactive: all other assays above

CNc1ccc([N+](=O)[O-])cc1
not listed: [5] | [8] | [11]
inactive: all other assays above

O=Cc1ccc(C(=O)O)cc1
not listed: [5] | [8] | [12]
inactive: all other assays above
